Screen size: about 190,000 compounds; about 80 (0.04%) were called active. No stated cut-off is given here; in the data, active means inhibition above about 40%. Not all results are given here.

The term inhibition denotes the change of the read-out against control, counted positive when it falls.

For this test, the target named is Bcl-2-like protein 1 (Homo sapiens) (UniProt Q07817). Kind of test: Bcl-XL/Bim peptide interaction blockers – biochemical, multiplexed, bead flow cytometry, human Bcl-XL, primary screen (AID 1007). The conditions noted are these: Bim peptide-Bcl-XL binding, fluorescence, at 10 µM, active compounds read high. (In general: A flow cytometer gives signals particle by particle.)
Bcl-2-like protein 1 (Homo sapiens), sequence (Q07817 whole entry, looked up): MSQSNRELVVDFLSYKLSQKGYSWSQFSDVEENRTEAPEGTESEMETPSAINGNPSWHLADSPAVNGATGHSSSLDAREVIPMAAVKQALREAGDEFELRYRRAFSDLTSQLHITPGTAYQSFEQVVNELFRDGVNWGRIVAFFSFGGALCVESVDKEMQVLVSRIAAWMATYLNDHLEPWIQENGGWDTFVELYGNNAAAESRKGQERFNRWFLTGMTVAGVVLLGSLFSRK
For the molecule `COc1ccc(-c2[nH]ncc2CN(C)Cc2cccnc2)c(F)c1`, the inhibition is 0% (inactive). As for `Cc1ccc2c(c1)C1CN(C)CCC1N2S(=O)(=O)c1ccc(Oc2ccc([N+](=O)[O-])cc2)cc1` (stereo unspecified), the figure is -1% (inactive); as for `CS(=O)(=O)N(CC(=O)N/N=C/c1ccccn1)c1ccc(Oc2ccccc2)cc1`, -4% (inactive). Then `CCOCCCNC(=O)C(=O)NCCCOCC`, with -11% (inactive); and `O=C(COC(=O)Cc1ccc(F)cc1)Nc1cc(S(=O)(=O)N2CCOCC2)ccc1N1CCCC1`, with -11% (inactive); and `Cc1nc(N2CCC(C)CC2)c2c(C)c(C(=O)Nc3cc(F)ccc3C)sc2n1`, with -5% (inactive). Turning to `Cc1ccc(C)c(CSc2nc(-c3ccco3)nc3c2c(=O)n(C)c(=O)n3C)c1`, the inhibition was -2% (inactive). As for `CCN(CC)CCn1c(/N=C/c2cc(Br)ccc2O)nc2ccccc21`, the figure is -11% (inactive); as for `O=[N+]([O-])c1ccccc1Nc1ccc(O)cc1`, -5% (inactive). Then `Cc1c(C(=O)O)nnn1-c1nonc1N`, with 0% (inactive); and `CN1CCN(C(CNS(=O)(=O)c2cccs2)c2cccnc2)CC1` (stereo unspecified), with 0% (inactive); and `O=C(Cc1cccs1)N/N=C/c1ccc(OCc2ccccc2)cc1`, with -4% (inactive). For the molecule `O=C(Nc1ccc2oc(-c3ccccc3F)nc2c1)c1ccco1`, the inhibition was 0% (inactive). Turning to `O=c1c(Cl)c(NCc2ccc(F)cc2Cl)cnn1C12CC3CC(CC(C3)C1)C2`, the inhibition is -8% (inactive). In the case of `COC(=O)c1ccc(OCC(O)CN(CCO)CC(O)Cn2ccc3ccccc32)cc1` (stereo unspecified), the inhibition is -8% (inactive). Then `CCc1ccc(-c2cc(C(=O)NN3CCN(C)CC3)c3ccccc3n2)cc1`, with -6% (inactive); and `COc1ccc(CCc2nnc(CCC(=O)NCc3cnn(-c4ccccc4C)c3)o2)cc1`, with 0% (inactive). Then `Cc1ccc(NC(=O)Cn2cccc2C2=NC(c3ccccc3)CO2)c(C)c1` (stereo unspecified), with -2% (inactive); and `CC(Sc1nc2c([nH]c3ccccc32)c(=O)n1C)c1ccccc1` (stereo unspecified), with -6% (inactive); and `O=C(Nc1ccccc1C(=O)N1CCOCC1)c1ccc(Cl)cc1`, with 0% (inactive). `Cc1nnc(SCC2=C(C(=O)O)N3C(=O)C(NC(=O)Cn4nc(C)c(Cl)c4C)C3SC2)s1` (stereo unspecified): the inhibition is -6% (inactive).

For the molecule `O=C(NC(CC(=O)N1CCN(c2ccccc2)CC1)c1ccccc1)c1ccccc1Cl` (stereo unspecified), the inhibition was -6% (inactive). Then `COc1ccc(NC(=O)COc2ccc(C(=O)OCC(=O)N(C)C3CCS(=O)(=O)C3)cc2OC)cc1` (stereo unspecified), with -2% (inactive). As for `Cn1c(CCC(=O)Nc2ccccc2F)nnc1SCC(=O)Nc1ccccc1Cl`, the figure is -5% (inactive); as for `COc1ccc(NC(=O)CC2C(=O)OCC3CCCCN32)cc1Cl` (stereo unspecified), -4% (inactive); as for `O=[N+]([O-])c1cccc(S(=O)(=O)N2CCCCCC2)c1`, -7% (inactive). Then `CCN1CCC2(CC1)N=C(c1ccc(F)cc1)C(=S)N2C(=O)c1ccc(C)cc1`, with -10% (inactive).

As for `Cc1ccc2c(=O)oc(N(C)C)nc2c1`, the inhibition is 1% (inactive).

On to `Cc1cc(C)c(C(N)=O)c(Cl)n1`, for which the inhibition is -2% (inactive). For `CCOC(=O)c1ccc(NC(=O)C2CC(=O)Nc3nc4ccccc4n32)cc1` (stereo unspecified), the inhibition was 2% (inactive). As for `CCn1c(N)c(Br)c(=O)[nH]c1=O`, the figure is -2% (inactive); as for `C#Cc1ccc([C@@H]2C=C(C(=O)O)O[C@H](OCCCCO)C2)cc1`, -4% (inactive); as for `CCN(CC)CC1(O)CCN(C(=O)c2ccc(Cl)c(Cl)c2)CC1`, 0% (inactive). As for `CCC(CC)c1nnc(NC(=O)/C=C/c2ccco2)s1`, the figure is -8% (inactive); as for `O=C(NCc1ccco1)C(=O)c1cn(CC(=O)N2CCCCCC2)c2ccccc12`, -2% (inactive).

Consider `COc1ccc(CNC(=O)CCCn2nc(C)c([N+](=O)[O-])c2C)cc1`, for which the inhibition is -4% (inactive). As for `O=C(N1CCCC1)C12CC3CC(C1)CC(C(=O)N1CCCC1)(C3)C2`, the figure is -4% (inactive). `Cc1ccccc1CN(c1ccc(C(=O)NCC2CCCO2)cc1)S(C)(=O)=O` (stereo unspecified): the inhibition was -6% (inactive). Then `O=C(c1cccc(F)c1)N1CCN(c2ccc([N+](=O)[O-])c3cccnc23)CC1`, with -4% (inactive). As for `COc1cccc(C(=O)N2CCCC(CCC(=O)NCc3ccc(F)c(F)c3)C2)c1` (stereo unspecified), the figure is -1% (inactive); as for `CCOC(=O)CCCNC(=O)COC(=O)c1cc(Br)c(Br)s1`, 2% (inactive).

Consider `Cc1ccccc1-c1n[nH]c(=S)n1/N=C/c1ccc(-c2ccccc2Br)o1`, for which the inhibition is -1% (inactive). Regarding `CC1CCCC(C)N1/N=C/c1ccccc1OC(F)F` (stereo unspecified), the inhibition is 2% (inactive).

On to `O=C1NC(c2ccccc2)CCC1(Cl)Cl` (stereo unspecified), for which the inhibition was -5% (inactive). Turning to `O=C(O)CC(SCC(=O)Nc1ccc(Br)cc1)C(=O)O` (stereo unspecified), the inhibition is -2% (inactive). Then `COc1cc(Cl)c(C)cc1NC(=O)COC(=O)c1cc(SC)ccc1Cl`, with -6% (inactive). In the case of `COC(=O)c1ccccc1SC1CC(=O)N(c2cccc(C)c2)C1=O` (stereo unspecified), the inhibition is -2% (inactive).

As to `Cc1ccc(NC(=O)Nc2nnc(-c3ccncc3)s2)cc1`, the inhibition was -2% (inactive). `OCCn1c(-c2ccccc2)csc1=Nc1ccccc1`: the inhibition was -3% (inactive). In the case of `COc1ccccc1N1CCN(/N=C\C(Br)=C\c2ccccc2)CC1`, the inhibition was -1% (inactive). Then `Cc1nc2c(C(=O)NCc3cccs3)cnn2c(C)c1Cc1ccc(F)cc1`, with 1% (inactive); and `O=C(CN(c1cccc(Cl)c1)S(=O)(=O)c1ccccc1)NN=C1CCCC1`, with -1% (inactive). As for `CC(C)C(=O)Nc1c(O)c2ccccc2[nH]c1=O`, the figure is -4% (inactive). Take `Cc1cc(C(=O)CCl)c(C)n1CC1COc2ccccc2O1` (stereo unspecified): the inhibition was 0% (inactive). As for `COc1cccc2c(N/N=C/c3ccco3)cc(C)nc12`, the figure is 0% (inactive).

With `CCc1ccccc1N1C(=O)C2C3CC(=O)C(c4ccccc43)C2C1=O` (stereo unspecified), the inhibition is -2% (inactive).

As to `Cn1nnnc1-c1cc(Cl)cc(Cl)c1`, the inhibition is 0% (inactive). As for `O=C(Oc1ccccc1Cl)c1ccc(N2CCOCC2)c([N+](=O)[O-])c1`, the figure is 3% (inactive); as for `COc1ccc(Nc2nc(N)nc(CSC(=S)N3CCC(C)CC3)n2)cc1`, 20% (inactive); as for `CC1CCN(c2ccc(C(=O)Nc3nnc(C4CC4)s3)cc2[N+](=O)[O-])CC1`, -12% (inactive). Then `NS(=O)(=O)c1cccc(NC(=O)COC(=O)/C=C/c2ccco2)c1`, with -2% (inactive); and `N#CC1=C(N)Oc2[nH]c(=S)[nH]c(=O)c2C12C(=O)Nc1ccccc12` (stereo unspecified), with -1% (inactive); and `Nc1[nH][nH]c(=O)c1N=Nc1ccc2c(c1)OCO2`, with 0% (inactive). Then `Cc1cc[n+](-c2[nH]c(=O)sc2/C=N/NC(=O)c2ccccc2[O-])cc1C`, with -7% (inactive); and `O=C(NCC(O)c1ccc([N+](=O)[O-])cc1)C1CCCCC1` (stereo unspecified), with 0% (inactive). Consider `CCCC(C)C(=O)NCc1ccncc1` (stereo unspecified), for which the inhibition was 0% (inactive). Take `CCOc1ccc(S(=O)(=O)Nc2nccs2)cc1`: the inhibition was -2% (inactive).

`CCOC(=O)c1c(C)n(C)c2ccc(OC)c(NS(=O)(=O)CC)c12`: the inhibition is -7% (inactive).

For the molecule `COc1cc(C(=O)NCc2ccc3c(c2)cc(C)n3C)cc(OC)c1OC`, the inhibition is -2% (inactive). Turning to `O=c1[nH]oc(O)c1-c1ncc(C(F)(F)F)cc1Cl`, the inhibition was -2% (inactive).

As to `COc1ccc(CC(=O)N[C@@H](CCSC)c2nc3ccccc3[nH]2)cc1`, the inhibition was -5% (inactive). For `Cc1cccc(NC(=S)NC(=O)c2ccc(Br)o2)c1`, the inhibition was 0% (inactive).

`Cc1c(-c2cccc(Cl)c2)nc2ccccc2c1C(=O)OCC(=O)N(C)C1CCS(=O)(=O)C1` (stereo unspecified): the inhibition is 0% (inactive). Consider `CCOC(=O)C1=C(C)N=C2c3ccccc3C(=O)C2C1c1ccc(Br)cc1` (stereo unspecified), for which the inhibition was -6% (inactive). For the molecule `Cc1ccc(-c2nn(-c3ccccc3)cc2C(=O)Nc2cccc(S(=O)(=O)N3CCOCC3)c2)cc1`, the inhibition was -14% (inactive). As for `CN(C)c1ccc(C=NCCc2ccc(S(N)(=O)=O)cc2)cc1`, the figure is -3% (inactive); as for `COc1ccccc1-n1c(C)nc2cc(C(=O)NCc3ccc4c(c3)OCO4)ccc21`, -10% (inactive).

Take `CCOC(=O)c1ccc(N2C(=O)CC(N3CCN(C(=O)c4ccccc4)CC3)C2=O)cc1` (stereo unspecified): the inhibition was -1% (inactive). On to `O=[N+]([O-])c1ccc(F)cc1Oc1nc(-c2cccnc2)nc2ccccc12`, for which the inhibition was 1% (inactive). As to `COc1ccc(/C=N/N=C/c2c[nH]c(=O)c(C#N)c2Nc2ccccc2)cc1`, the inhibition is 11% (inactive).

Turning to `COc1cc(C2OC(c3cc(OC)c(OC)c(OC)c3)C(C)C2C)cc(OC)c1OC` (stereo unspecified), the inhibition was -1% (inactive).

Take `CN(C)CCCCCN(C)Cc1cc2ccccc2o1`: the inhibition was -2% (inactive).

With `COc1ccc(C(=O)COC(=O)COc2ccc(C)c(C)c2)cc1`, the inhibition was -2% (inactive). Then `Cc1ccc(S(=O)(=O)N(C)c2ccc(OCC(=O)NC3=NCCS3)cc2)cc1`, with 0% (inactive); and `CC(=O)NC1C(Oc2ccc(C)cc2)OC2COC(c3ccco3)OC2C1O` (stereo unspecified), with -6% (inactive). Then `Cc1ccc(C(=O)C(=S)N2CCOCC2)cc1`, with -9% (inactive). In the case of `COc1cc(CN2CCNC(=O)C2CC(=O)NCCc2ncccc2C)cc(OC)c1` (stereo unspecified), the inhibition is -3% (inactive). Regarding `C=CCn1c(SCC(=O)CC(=O)OCC)nc2cc(C(=O)N3CCC(C(N)=O)CC3)ccc2c1=O`, the inhibition was -5% (inactive). Then `Cc1ccc(C)c(NC(=O)CCC(=O)N/N=C2/CC(=O)CC(C)(C)C2)c1`, with 0% (inactive); and `Cc1cc(C)c[n+](-c2nc3ccccc3nc2[N-]S(=O)(=O)c2cccs2)c1`, with -3% (inactive). As for `O=C(Nc1cccc(C(F)(F)F)c1)c1ccc(N2CCNCC2)c([N+](=O)[O-])c1`, the inhibition was 0% (inactive).

Turning to `O=C(NCc1cccs1)C1CCN(S(=O)(=O)c2ccc(Cl)cc2)CC1`, the inhibition is 0% (inactive). Consider `CCN(CC(=O)NC(=O)NCc1ccccc1)Cc1nc2ccccc2c(=O)[nH]1`, for which the inhibition is 1% (inactive). Then `C/C(=N/OC(=O)c1c(-c2c(F)cccc2Cl)noc1C)c1cnccn1`, with -3% (inactive); and `Cc1ccc(-c2nn(-c3cccc(F)c3)cc2CNCCc2ccncc2)o1`, with -2% (inactive). As for `O=C(CSc1ccccc1F)NC1CCS(=O)(=O)C1` (stereo unspecified), the figure is 0% (inactive).

Source of the values: PubChem BioAssay AID1007 (NMMLSC, 2008).
